# Jurkat NFkB inh: inhibitors of the PMA/ionomycin-induced NF-kB reporter in Jurkat cells. PMA/ionomycin-induced NF-kB luciferase reporter, luminescence. inhibition, % at 4 µM. 330,000 compounds, 0.53% hits. AID 435003; in the data active = inhibition above about 50%
# Gli-Sufu antag: blocks Gli-Sufu signaling in a luciferase reporter; Sufu-KO-LIGHT fibroblasts, Gli luciferase reporter luminescence; inhibition, % at 5 µM; 340,000 compounds, 0.74% hits;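 active = inhibition above about 55%, limit read from the data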;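 also: 0% = DMSO-treated cells and 100% = wells with medium but no cells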
# Beta apoptosis: beta cell apoptosis inhibition; INS-1E cytokine-induced death, ATP luminescence, 48 h; percent of positive-control rescue, neutral wells zero; protection from apoptosis, % (no concentration beside the values); 300,000 compounds, 0.8% hits;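 active = Every replicate reaches about 75%, or at least half do and their mean reaches it too, limit read from the data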;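 also: 0% = cytokine-treated negative control wells and 100% = positive control rescue; higher means more ATP so stronger rescue from cytokine killing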
# 697 NFkB inh: lowers PMA/ionomycin-induced NF-kB signal in 697 B cells; 697 B-cell NF-kB luciferase reporter, 16 h; 330,000 compounds, 0.33% hits; inhibition, % at 4 µM; AID 435022; in the data active = inhibition above about 35%
# Mdm2 MdmX PPI: disrupts the human Mdm2-MdmX interaction; SaOS-2 split-luciferase Mdm2/MdmX complementation, luminescence; inhibition, % at 8 µM; AID 485346; 330,000 compounds, 3% hits; O15151+Q00987;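 active = inhibition of at least 50% at 8 µM in the primary screen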
# Target sequence (O15151 whole entry, looked up): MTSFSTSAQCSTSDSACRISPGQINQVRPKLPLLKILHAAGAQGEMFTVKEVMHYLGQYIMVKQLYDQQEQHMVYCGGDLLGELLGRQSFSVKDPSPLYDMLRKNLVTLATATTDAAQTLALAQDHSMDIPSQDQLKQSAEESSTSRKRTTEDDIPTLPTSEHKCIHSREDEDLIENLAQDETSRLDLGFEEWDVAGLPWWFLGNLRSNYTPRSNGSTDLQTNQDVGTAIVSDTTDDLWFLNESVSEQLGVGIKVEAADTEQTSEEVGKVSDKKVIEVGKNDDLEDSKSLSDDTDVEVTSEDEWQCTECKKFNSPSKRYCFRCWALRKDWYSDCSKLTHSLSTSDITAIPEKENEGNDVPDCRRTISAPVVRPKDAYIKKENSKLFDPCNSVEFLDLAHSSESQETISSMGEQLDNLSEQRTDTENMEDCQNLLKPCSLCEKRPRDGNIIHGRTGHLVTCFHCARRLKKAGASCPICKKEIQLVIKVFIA
# Target sequence (Q00987 whole entry, looked up): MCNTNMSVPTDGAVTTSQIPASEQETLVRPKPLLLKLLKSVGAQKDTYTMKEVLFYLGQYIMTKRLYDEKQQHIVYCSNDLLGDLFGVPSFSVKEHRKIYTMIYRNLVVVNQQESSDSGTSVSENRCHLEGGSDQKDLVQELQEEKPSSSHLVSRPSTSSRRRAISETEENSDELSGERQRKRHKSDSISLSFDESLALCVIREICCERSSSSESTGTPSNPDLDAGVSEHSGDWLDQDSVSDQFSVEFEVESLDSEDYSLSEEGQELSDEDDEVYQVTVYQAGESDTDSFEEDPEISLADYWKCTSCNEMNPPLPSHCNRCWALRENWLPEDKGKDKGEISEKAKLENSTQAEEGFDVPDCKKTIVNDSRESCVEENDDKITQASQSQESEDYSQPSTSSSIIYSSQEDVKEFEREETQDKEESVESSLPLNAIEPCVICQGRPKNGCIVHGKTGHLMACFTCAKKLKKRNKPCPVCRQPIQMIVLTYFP
# Mdm2 MdmX conf: human Mdm2/MdmX binding inhibition, confirmed. 10,000 compounds, 55% hits. luminescent assay. inhibition, % at 8 µM. AID 489028. shares compounds with Mdm2 MdmX PPI; in the data active = inhibition above about 40%
# FLuc counter: counter-screen for Mdm2/MdmX inhibitors: full-length luciferase | SaOS-2 full-length luciferase counterscreen, luminescence | inhibition, % at 8 µM | 6,200 compounds, 77% hits | AID 504607 | shares compounds with Mdm2 MdmX PPI;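 active = mean inhibition at 8 µM reaching about 37%, which flags the compound as non-specific, limit read from the data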;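 also: p53-null SaOS-2 cells with luciferase driven by a doxycycline-inducible promoter; compound on cells about two nights before reading with doxycycline added after day one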
# * = called active by the depositor; . = no result given; + = active, no number. Only some compounds are listed: those with a hit (about 4% of all), similar ones and a draw of the others.
SMILES,Jurkat NFkB inh,Gli-Sufu antag,Beta apoptosis,697 NFkB inh,Mdm2 MdmX PPI,Mdm2 MdmX conf,FLuc counter
C=CCNc1ncnc2c1ncn2C1OC(CO)C(O)C1O (centres undefined),3,6,0,-4,56*,22,.
O=C(NC(NC(=S)Nc1c(Cl)cccc1Cl)C(Cl)(Cl)Cl)c1cccc([N+](=O)[O-])c1 (centres undefined),5,18,27,2,58*,50*,76*
COc1ccc([C@@H]2[C@@H]3C(=O)N(C(C)(C)C)C(=O)[C@@H]3[C@]3(Cc4ccccc4)C(=O)N(c4ccc(OC)cc4)C(=O)N23)cc1,0,0,-2,10,-1,.,.
CC1=C(C(=O)OCc2ccc3c(c2)OCO3)C(c2cccc([N+](=O)[O-])c2)NC(=O)N1 (centres undefined),18,-9,-1,-51,50,70*,45*
COc1ccc(-c2csc(/C(C#N)=C\c3ccc(O)c([N+](=O)[O-])c3)n2)cc1OC,-9,33,20,-14,53*,47*,62*
CCCCN1C(=O)Cc2c1nc(N)c1c(N)nc(N(CCC)CCC)c(C#N)c21,.,-7,40,.,.,.,.
Nc1nc(N)n(-c2ccccc2)c(=Nc2ccccc2)n1,19,8,5,5,-19,.,.
C/C=C/C(=O)N1c2ccc(C)cc2C(C)=CC1(C)C,-4,2,-2,14,19,.,.
CCCN(C(=O)C1CCCN(c2ncnc3c2nc2n3CCCCC2)C1)c1ccc(F)cc1 (centres undefined),9,9,-2,-1,37,.,.
CC(C)C[C@@]12C(=O)N(c3cccc(Cl)c3)C(=O)N1[C@H](c1ccc(Br)cc1)[C@@H]1C(=O)N(C(C)(C)C)C(=O)[C@@H]12,8,11,11,10,50*,46*,69*
CCCn1c(N)c(N(CCOC)C(=O)c2ccccc2)c(=O)[nH]c1=O,11,-10,-3,10,3,.,.
CCS(=O)(=O)Nc1cccc(-c2ccc3nnc(-c4cccnc4)n3n2)c1,-13,6,0,8,19,.,.
CC(C)(C)OC(=O)NCc1ccc(NC(=O)c2nc[nH]c2C(=O)N[C@@H](Cc2ccccc2)C(=O)OCc2ccccc2)cc1,12,-28,-1,6,60*,16,.
O=C(Nc1cccc([N+](=O)[O-])c1)Nc1ccc2c(c1)CCC2,-84,-35,36,-67,72*,22,.
CCCNC(=O)c1ccc2c(=O)c(O)c(-c3cccc(Br)c3)[nH]c2c1,3,48,98*,-57,53*,70*,31
CCN1CCCC1CNCC(O)COc1ccc(C(C)(C)C)cc1C (centres undefined),3,10,-6,4,13,.,.
COc1ccc(Cn2c(CCC(=O)Nc3ccccc3)nc3cccnc32)cc1,-21,4,-2,-36,77*,13,.
Brc1ccc(-c2csc(N3CCOCC3)n2)cc1,-106,-81,1,-122,-132,.,.
CCN(CC(=O)Nc1cccc(S(=O)(=O)N(C)c2ccccc2)c1)Cc1cccs1,4,19,6,0,-4,.,.
Cc1cccc(C)c1NC(=O)COc1ccc2c(C)c(Cc3ccccc3)c(=O)oc2c1C,18,12,10,6,97*,11,.
COc1ccc(NC(=O)c2nnn(CC(=O)Nc3ccccc3OC)c2N)c(OC)c1,-1,-10,-2,1,68*,-2,.
CC1CCCCC1NC(=O)c1cccc(N2C(=O)C3C4C=CC(C4)C3C2=O)c1 (centres undefined),8,1,9,-27,8,.,.
Cn1nc(-c2ccc(N3CCOCC3)c(NS(=O)(=O)c3ccc(Cl)cc3)c2)c2ccccc2c1=O,-8,7,6,11,67*,36,38*
COc1ccc(Cl)cc1Nc1nc2ccc(C)cc2n2cnnc12,-12,46,18,-4,55*,31,.
Cc1cccc(NC(=O)CN2CCN(C(=O)c3ccc(OCc4cn5ccccc5n4)cc3)CC2)c1C,9,-1,-1,6,-5,.,.
SMILES,Jurkat NFkB inh,Gli-Sufu antag,Beta apoptosis,697 NFkB inh,Mdm2 MdmX PPI,Mdm2 MdmX conf,FLuc counter
C=CCOC(=O)C1=C(C)NC(SCC(=O)Nc2ccc(C)c(Cl)c2)=C(C#N)C1c1ccco1 (centres undefined),0,8,5,-6,63*,51*,46*
COc1ccc(CCNS(=O)(=O)CCNC(=O)c2ccc3c(c2)OCO3)cc1OC,-2,-3,1,18,23,.,.
COc1ccc(-c2cc(C#N)nc(Oc3ccc(Cl)cc3)n2)cc1,8,-5,10,0,37,.,.
CCOc1ccc(N2CC(C(=O)NC3=NCCS3)CC2=O)cc1 (centres undefined),-9,-1,-9,19,23,.,.
Cc1ccc2[nH]c(=O)c(-c3noc(CC(C)C)n3)cc2c1,-10,-2,0,-10,-5,.,.
O=C(c1ccco1)N1CCN(C(=O)C2CCCc3c2[nH]c2ccc(Cl)cc32)CC1 (centres undefined),-12,4,7,-224,86*,67*,28
O=C(COC(=O)C1=COCCO1)NC(=O)c1ccc(OC(F)F)cc1,-3,29,-9,10,-3,.,.
Cc1cc(SCC(=O)N/N=C/c2ccc(O)cc2O)c(C)cc1Br,5,9,55,-29,61*,66*,67*
S=C(Nc1ccc(Br)cc1Cl)NN1CCOCC1,13,-3,-2,1,8,.,.
CC(C)[C@H](CO)N(Cc1cccc(F)c1)c1nc(Nc2cccc(Cl)c2)c2ncn(C(C)C)c2n1,-23,9,23,-7,55*,5,.
CCOc1ccc(CN2C(=O)CC(=O)N(S(=O)(=O)c3ccc(OCC)cc3)C2=O)cc1,-3,6,2,15,-8,.,.
COc1ccc(Cl)cc1N(CC(=O)NCCSc1ccccn1)S(=O)(=O)c1ccccc1,2,10,3,3,-4,.,.
N#Cc1nccnc1S(=O)(=O)c1cccs1,15,1,20,-16,74*,47*,0
CCOC(=O)c1sc(Nc2nc(C)cc(C)n2)nc1C,35,0,33,-25,57*,60*,57*
CN1CCN(CCCNC(=O)c2ccc(/C=C3\Oc4ccccc4N(Cc4ccccc4F)C3=O)cc2)CC1,-21,2,5,-29,92*,12,.
CC(C)n1cc(CN2CCC(C(=O)Nc3cccc(-c4cccc(Cl)c4)c3)CC2)cn1,-9,29,7,13,99*,47*,66*
CC(OC(=O)c1cc(Br)ccc1O)C(=O)Nc1ccc(S(=O)(=O)N2CCCC2)cc1 (centres undefined),-22,-5,10,-15,63*,43*,73*
O=C(/C=C/c1ccccc1)NC(NC(=S)Nc1cc(Cl)ccc1Cl)C(Cl)(Cl)Cl (centres undefined),-20,10,11,-32,89*,87*,31
O=C(N/N=C/c1cccc2ccccc12)c1n[nH]c2c1CCCC2,25,-5,3,-51,66*,65*,85*

# Screening data (PubChem BioAssay)
